Compound activity deposited in PubChem by National Center for Advancing Translational Sciences (NCATS).
This is a sample that favours compounds with a hit; in the whole collection about 11% have one here.
L3MBTL1 block = blocks human L3MBTL1; Q9Y468; AlphaScreen L3MBTL1–H3K9me1 peptide binding; Potency, µM (highest dose often 57.1 µM), for the others: at the top dose activity, negative = inhibition, actives largely listed as inhibitors; 0.66% of 230,000 active; AID 485360; note: potency is the fitted concentration of half-maximal effect; % is set by controls: 0 for no effect and ±100 for the full control effect; nearly all actives have a fitted effect of over 60% in size
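L3MBTL1 50 nM + b-AHA-H3(1-15)K9me1 75 nM, 30 min RT; compound added, 30 min RT; streptavidin donor/Ni-chelate acceptor beads 10 ug/mL each final, 30 min RT dark; AlphaScreen read.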
JMJD2A Tudor = blocks the human JMJD2A Tudor domain; O75164; AlphaScreen JMJD2A-Tudor / H3K4me3 peptide binding; Potency, µM (top dose mostly 114 µM), inactives show at the highest dose activity change, negative = inhibition, hits mostly inhibitors; 4.4% of 390,000 active; AID 504339; note: potency is the fitted concentration of half-maximal effect; % is set by controls: 0 for no effect and ±100 for the full control effect; nearly all actives have a fitted effect of over 50% in size
PI5P4K alpha inh = inhibitors of human PI5P4K alpha; P48426; PI5P4Kalpha enzyme, ADP-Glo luminescence, 60 min; hits give low values; max response, %; 1.2% of 330,000 active; AID 652105; active = max response of -50% or lower; inconclusive = between -30% and -50%; inactive = -30% or higher; note: value at the top dose of about 77 µM; % is set by controls: 0 for no effect and ±100 for the full control effect
Target sequence (P48426 whole entry, looked up): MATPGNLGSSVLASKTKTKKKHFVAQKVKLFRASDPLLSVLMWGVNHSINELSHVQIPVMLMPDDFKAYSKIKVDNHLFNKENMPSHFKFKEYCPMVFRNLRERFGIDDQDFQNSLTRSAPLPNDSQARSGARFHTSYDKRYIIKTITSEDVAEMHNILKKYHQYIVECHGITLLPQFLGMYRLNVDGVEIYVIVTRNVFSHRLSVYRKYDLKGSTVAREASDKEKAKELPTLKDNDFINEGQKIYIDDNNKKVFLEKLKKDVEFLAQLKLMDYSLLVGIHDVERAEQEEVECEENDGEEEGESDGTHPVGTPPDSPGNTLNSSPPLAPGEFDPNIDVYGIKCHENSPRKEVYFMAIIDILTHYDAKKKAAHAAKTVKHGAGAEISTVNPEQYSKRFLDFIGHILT
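Human PI5P4Kalpha with substrate in 0.038 M HEPES pH 7.4, 0.28 mM EGTA, 0.1% CHAPS, 5% DMSO; reaction started with 5 microM ATP (final), 60 min at room temperature. ADP formed read by ADP-Glo luminescence.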
BAZ2B block = BAZ2B (human) inhibition. Q9UIF8. AlphaScreen BAZ2B-H3K14Ac peptide displacement. Potency, µM (titrated, usually from 114 µM), for the others: top-dose activity change, negative = inhibition, most hits filed as inhibitors. 4.4% of 360,000 active. AID 504333; note: potency is the fitted concentration of half-maximal effect; % is set by controls: 0 for no effect and ±100 for the full control effect; nearly all actives have a fitted effect of over 60% in size
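AlphaScreen displacement of biotin-H3(5-23)K14Ac peptide (50 nM final) from BAZ2B (50 nM final) in PBS pH 7.4, 0.01% Tween-20; complex preformed 30 min RT, then compounds (top 110 uM) 30 min RT, beads 20 min dark.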
G9a block = blocks human histone lysine methyltransferase G9a; G9a H3K9 monomethylation, AlphaScreen, 2 h; Potency, µM (highest dose often 102 µM), for inactives: at the top dose activity, negative = inhibition, actives largely listed as inhibitors; 8.8% of 350,000 active; AID 504332; note: potency is the fitted concentration of half-maximal effect; % is set by controls: 0 for no effect and ±100 for the full control effect; nearly all actives have a fitted effect of over 75% in size
Target sequence (Q96KQ7 913-1193 limits assumed): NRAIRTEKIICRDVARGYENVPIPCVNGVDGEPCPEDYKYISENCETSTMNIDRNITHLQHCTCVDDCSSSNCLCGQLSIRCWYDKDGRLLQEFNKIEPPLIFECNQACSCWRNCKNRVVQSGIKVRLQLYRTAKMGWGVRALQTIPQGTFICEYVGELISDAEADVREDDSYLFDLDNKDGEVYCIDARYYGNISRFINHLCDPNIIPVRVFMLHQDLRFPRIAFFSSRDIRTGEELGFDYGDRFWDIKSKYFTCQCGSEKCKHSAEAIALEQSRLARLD
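Chemiluminescent proximity detection of H3K9 monomethylation, read after 10 min bead incubation in the dark. Reaction: 20 nM G9a, 500 nM biotin-H3K9 peptide, 20 uM SAM cofactor, 2 h, room temperature, following 15 min enzyme-compound preincubation.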
HP1b chromo inh = blocks HP1-beta chromodomain binding to methylated histone tails; P83916; AlphaScreen HP1-beta / biotin-H3K9me3 peptide binding; Potency, µM (series often up to 114 µM), inactives show at the top dose activity change, negative = inhibition, hits mostly inhibitors; 0.56% of 390,000 active; AID 540317; note: potency is the fitted concentration of half-maximal effect; nearly all actives have a fitted effect of over 70% in size
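HP1-beta protein (50 nM final) preincubated 30 min at room temperature with biotinylated H3(1-18)K9me3 peptide (50 nM) in PBS pH 7.4, 0.01% Tween-20, then compound added for 30 min. AlphaScreen streptavidin donor/nickel chelate acceptor beads (10 ug/mL final), 30 min dark, luminescence read.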
* = called active by the depositor; ? = inconclusive; · = no result given; [ ] = another dose, or the depositor's remark. Unless noted, calls come from the whole dose curve; as a rule, active = well fitted inhibition curve with a large enough effect; inconclusive = small, poorly fitted or top-dose-only effect; inactive = no such curve, though single readings can be large or run the other way.

SMILES	L3MBTL1 block	JMJD2A Tudor	PI5P4K alpha inh	BAZ2B block	G9a block	HP1b chromo inh
COc1ccc(OC)c(Cc2nnc(CCC(=O)NC(C3CC3)C3CC3)o2)c1	6%	-18%	0	-3%	18%	6%
CC1CC(C)CN(C(=O)Cn2ncc3c([nH]c4ccccc43)c2=O)C1 (centres undefined)	·	25µM*	-8	-6%[57.1 µM]	16%	-5%
CCn1c(-c2cccc(Cl)c2)n[nH]c1=S	-8%	7.1µM*	-1	7%	6.3µM*	-4%
COc1cc(C(=O)Nc2sc3c(c2C#N)CCN(C(C)=O)C3)cc(OC)c1OC	-14%	-18%	0	-3%	-8%[59 µM]	39%
COc1ccc(C2CC(c3ccccc3)=NN2C(=O)CN2CCN(Cc3ccccc3)CC2)cc1 (centres undefined)	-16%	79µM*	-4	35µM*	?	-31%
CC(C)(C)c1cn(-c2ccccc2)c(=S)[nH]1	-9%	22µM*	-9	?	7.9µM*	13%
O=C1N=c2ccccc2=C1c1sc(Nc2cccc(O)c2)nc1O	0%	?	?	56µM*	?	-15%
OCCN1CCN(CCOc2ccccc2-c2ccccc2)CC1	27%	-18%	-3	13%	0%[59 µM]	6%
Cc1sc(NC(=O)Cc2ccc3c(c2)OCO3)nc1-c1ccc2c(c1)CCN2C(=O)c1ccccc1F	-9%	-31%	2	-9%	-25%	2%
COc1ccc(CCN(C)CCc2ccc(OC)c(OC)c2)cc1OC	·	-14%	5	·	16µM*	28%
Cc1ccc2[nH]c3c(c2c1)CN(C(=O)CN1CCN(Cc2ccc4c(c2)OCO4)CC1)CC3	-9%	50µM*	6	-67%	?	?
CN1CC(=O)N(CC(=O)Nc2ccc(OC(F)(F)F)cc2)c2ccccc2C1=O	·	-12%	·	0%	-4%[59 µM]	6%
O=C(O)c1c[nH]c(=S)n1-c1ccc(F)cc1	13%	?	-9	?	28µM*	50%
N#CCCn1cc(/C=C2\NC(=S)N(c3ccccc3)C2=O)c(-c2ccc(-c3ccccc3)cc2)n1	-14%	-25%	8	-18%	14%[59 µM]	18%
COC(=O)[C@@]1(Cc2ccc(OC)cc2)[C@H]2c3cc(C(=O)N(C)C)n(Cc4c(CO)[nH]cc(C)c4=O)c3C[C@H]2CN1C(=O)c1ccccc1	·	-21%	5	·	·	21%
CCCc1cc(N2CCN(C(=O)c3ccco3)CC2)n2c(nc3ccccc32)c1C#N	·	-6%	-5	17%	16µM*	55%
CCCCN(CC)CCCNC(=O)Nc1sc2nc3n(c(=O)c2c1C)CCC(C)CC3 (centres undefined)	·	-32%	·	-21%	1%[59 µM]	30%
Cc1cc(=O)n(Cc2c(F)cccc2Cl)c2c1c(C)nn2C	·	23%	·	49%	22%[59 µM]	83%
C#CCOCCOCCOCCNc1nc(N2CCOCC2)nc(N2CCN(C(=O)[C@H](CCCCN)n3cc([C@@H](N)CC(C)C)nn3)CC2)n1	2%	-26%	0	-37%	?	48%
O=C(Nc1ccnn1C1CCN(C2CCCCC2)CC1)c1cccc(F)c1	·	25µM*	-1	10%	·	37%
COc1cc(Cl)c(C)cc1NC(=O)c1ccc2c(SCC(=O)O)c3c(nc2c1)CCCC3	·	?	-19	?	-10%	-4%
CN(C)Cc1cccc([N+](=O)[O-])c1O	1%	-21%[11.4 µM]	1	-17%	50µM*	22%
O=C(Nc1ncnc2nc[nH]c12)c1ccccc1	·	3%	·	·	·	36%
CCOc1ccc(-c2nonc2NC(=O)c2oc3ccc(Cl)cc3c2C)cc1	·	-8%	·	-1%	9%[59 µM]	43%
Cc1cccc(N2CCN(C(=O)Cn3sc4nc(C)cc(C)c4c3=O)CC2C)c1 (centres undefined)	·	3.2µM*	-55*	?	1.3µM*	8.9µM*
SMILES	L3MBTL1 block	JMJD2A Tudor	PI5P4K alpha inh	BAZ2B block	G9a block	HP1b chromo inh
CN(C)c1ccc(N=C/C=C2/N(C)c3ccccc3C2(C)C)cc1	?	40µM*	6	20µM*	7.1µM*	?
CCSc1nc2ccccc2c(OCc2ccccc2Cl)c1C(=O)OC	·	142%	·	230%	118%[59 µM]	118%
COc1ccccc1CNC(=O)COC(=O)CNS(=O)(=O)c1ccc(C)cc1	·	-19%	-1	-26%	71µM*	9%
CCOC(=O)c1ccc(-n2c(CCC(=O)O)ccc2-c2cccs2)cc1	·	?	-23	?	22µM*	?
O=C(/C=C/c1ccco1)Nc1ccccc1C(=O)Nc1cccc(C(=O)O)c1	?	-30%	-8	-23%	50µM*	-4%
CCOc1ccc(N=Nc2c(=O)[nH]n3c(C)cc(C)nc23)cc1	0%	?	-11	?	7.1µM*	?
CC1CN(Cc2ccc(C#N)cc2Cl)CC(C)O1 (centres undefined)	10%	?	3	-6%	35µM*	33%
O=C(O)c1ccccc1C(=O)Nc1cccc([N+](=O)[O-])c1	11%	-6%	0	3%	-6%	38%
CC(=O)C(Sc1ccc2nnc(-c3ccc(F)cc3)n2n1)C(C)=O	8%	?	-13	?	18µM*	44%
CCN(CC)c1ccc(N=Cc2c(C)[nH]c3ccccc23)cc1	?	35µM*	7	13µM*	14µM*	32µM*
CCc1sc(Nc2cccc(C)c2C)nc1-c1cc2cccc(OC)c2oc1=O	·	-12%	·	-1%	0%[59 µM]	28%
COc1cc(/C=N/NC(=O)COc2ccccc2C)ccc1OC(=O)c1cccs1	-1%	25%	-2	-27%	·	14%
CCCCCCCCCCCCCC[N+](C)(C)C	·	·	·	·	-1%[12.7 µM]	·
O=C(Cn1c(=O)c2ccccc2n2nncc12)Nc1cccc(F)c1	·	-10%	·	-5%	-4%[59 µM]	34%
CCNc1ncc2nc(-c3ccc(OC)cc3)c(=O)n(CCC#N)c2n1	·	·	·	·	9%[0.501 µM]	·
COc1ccc(NC2=C(C(C)=O)C(c3ccc(N(C)C)cc3)C(C(C)=O)C(C)(O)C2)cc1 (centres undefined)	·	-23%	3	-3%	20µM*	2%
COc1ccc(CN2CCSCC2)c(OC)c1C	-1%	4µM*	-1	79µM*	10µM*	?
CCn1c(O)c(C=Nc2ccccc2)oc1=S	-8%	-21%	-15	8%	28µM*	-19%
CCOC(=O)NC(=O)COC(=O)c1ccc(Sc2ncn[nH]2)c([N+](=O)[O-])c1	7%	-31%	8	79µM*	20µM*	1%
COC(=O)C(NNc1ccccc1C)(NC(=O)c1ccc(F)cc1)C(F)(F)F (centres undefined)	-9%	?	7	-6%	3.2µM*	?
